Data published in PubChem BioAssay AID995 (National Center for Advancing Translational Sciences (NCATS), 2007).
In all, about 72,000 compounds went through this assay and about 710 (0.99%) were called active. Another 7% or so got no clear call; they are omitted. Many of the other results were omitted from the sample, so actives are more common in it than they were. Unmarked numbers belong to inactive results. The call rests on the fitted dose curve; in most records, active means well fitted inhibition curve with a large enough effect; inconclusive means small, poorly fitted or top-dose-only effect; inactive means no such curve, though single readings can be large or run the other way.

assay: qHTS Assay for Inhibitors of the ERK Signaling Pathway using a Homogeneous Screening Assay; conditions: HEK293-V1b, vasopressin-stimulated pERK AlphaScreen; series mostly up to 57.5 µM; activity, negative = inhibition: at the top concentration; further: nearly all actives have a fitted effect of over 55% in size
Excerpt: qHTS Assay for Inhibitors of the ERK Signaling Pathway using a Homogeneous Screening Assay; further: nearly all actives have a fitted effect of over 55% in size
NIH Chemical Genomics Center [NCGC]
NIH Molecular Libraries Screening Centers Network [MLSCN]
Assay Submitter (PI): Dr. Wei Zheng, NCGC/NIH
The Ras/extracellular-signal-regulated kinase (ERK) mitogen activated protein (MAP) kinase signaling pathway (ERK1/2 cascade) plays is a key role in transmitting signals from the cell surface to the nucleus (Nishida and Gotoh 1993; Chang and Karin, 2001). The cascade is initiated by the small G-protein Ras, which recruits Raf […], where activation occurs. Alternatively, this pathway can be activated by elevating intracellular cAMP.
Activation of the ERK pathway is essential in increased cell division and cell survival. Sustained and constitutive activation of the ERK pathway, however, has been linked to uncontrolled cell proliferation, increased cell survival, and tumor progression. Thus, the ERK has been as an attractive target for cancer chemotherapy in the past few years (Sebolt-Leopold and Herrera, 2004). Given its physiological and pathological importance, assessment of ERK phosphorylation has been broadly performed in both basic research and drug discovery. Most assays for the measurement of ERK phosphorylation use the antibody-based detection methods, such as western blot and ELISA. These assays require multiple reagent additions with cell wash steps and are not suitable for high throughout screening.
The current cell-based ERK phosphorylation assay was performed using AlphaScreen platform. AlphaScreen is a two bead-based proximity-dependent chemical energy transfer luminescent assay platform. The assay reagents (ERK SureFire(TM) kit) were supplied from TGR BioSciences (Australia). In the presence of specific antibodies, phosphorylated ERK will bring "donor" and "acceptor" beads to a proximity range (<200 nm), and subsequently lead a chemical luminescent reaction upon exciting donor beads with 680 nm laser. To exclude the assay-related false positives, we used a biotinylated rabbit IgG to perform counter-screen. The biotinylated antibody mimics the phosphorylated ERK1/2 for bringing streptavidin coated beads and protein-A coated beads to a proximity range for the AlphaScreen detection.
NCGC Assay Protocol Summary:
HEK293 cells stably expressing type-1 vasopressin receptor (V1b) were maintained in DMEM medium (Invitrogen, Carlsbad, CA) at 37C under a humidified atmosphere containing 5% CO2 and 95% air. The medium contained 10% FBS, 2 mM L-glutamine, non-essential amino acid, pyruvate and 50 U/ml penicillin and 50 ug/ml streptomycin (Invitrogen). The aliquots of frozen cells were stored at -135C and used for the compound screening. All compounds were screened as titrations from 0.6 nM to 46 uM final concentration. Vasopressin was used to stimulate the ERK phosphorylation pathway. The ERK phosphorylation in cells was determined using an AlphaScreen assay kit provided by PerkinElmer. Data were normalized to the controls for basal activity (DMSO only) and 100% activation (25 nM vasopressin). AC50 values were determined from concentration-response data modeled with the standard Hill equation.
(1) Seed 4 ul/well of resuspended frozen HEK293 cells containing 2000 cells in white 1536-well plates for overnight with 1% FBS at 37C under a humidified atmosphere containing 5% CO2 and 95% air.
(2) Add 23 nL compounds in DMSO solution. The final titration was 0.6 nM to 46 uM.
(3) Incubate at 37C for 30 min.
(4) Dispense 0.5uL vasopressin (25 nM in final)
(5) Incubate at 37C for 5 min.
(6) Dispense 0.5uL of 1:2 diluted 5x lysis buffer.
(7) Incubate at 37C for 10 min.
(8) Dispense 1.5uL of mixture of activation buffer and reaction buffer with AlphaScreen beads (streptavidin donor beads and protein-A acceptor beads, 10 ng/well for each).
(9) Incubate at room temperature for 5 hr.
(10) Detect the assay plate in an EnVision plate reader (PerkinElmer) using the AlphaScreen detection mode.
[…]
On the % scale 0 is the no-effect control and ±100 the full control effect; potency means the concentration at half of the fitted maximal effect.

Structure (SMILES)	activity, negative = inhibition	Potency
CCCn1c(-c2ccc(F)cc2)nc2c(NC3CCN(Cc4ccccc4)C3)nc(C)nc21 (configuration not stated)	-14.2%	
Fc1ccc2[nH]c3c(N4CCSCC4)ncnc3c2c1		12.6 µM (active)
COC(=O)C1C(=O)c2c([nH]c(C(=O)OCCSC)c2C)CC1C (configuration not stated)	-19.7%	
CC/C=C/C/C=C/C/C=C/CCCCCCCC(=O)OCC	26%	
Cn1nnnc1SCC(=O)N1CCN(C(c2ccccc2)c2ccccc2)CC1	2.32%	
COC(=O)C1=C(C)NC2=C(C(=O)c3ccccc32)C1c1ccc(-c2ccc(C(=O)O)cc2)o1 (configuration not stated)		25.1 µM (active)
CC(=O)c1cccc(NC(=O)c2ccncc2)c1	12.2%	
Cc1c(O)cc(O)c2c(=O)c(-c3ccc(O)cc3)coc12	10.2%	
N#Cc1cc2[nH]c(=O)c(=O)[nH]c2cc1[N+](=O)[O-]	-0.943%	
CCCn1c(-c2ccc(F)cc2)nc2c(NCC3CCCN3CC)nc(C)nc21 (configuration not stated)	-24.4%	
CCN1CCCC1CNc1ncnc2c1[nH]c1ccc(F)cc12 (configuration not stated)	-11.8%	
COc1c(C(C)C)oc2cc3oc(=O)ccc3cc12		inactive
COc1ccccc1CNc1cc(-c2ccccc2CN(C)C)ncn1	11.9%	
CC(=O)c1ccc(-n2nnnc2SCC(=O)N2CCN(C(=O)c3ccco3)CC2)cc1	-14%	
CC(C)=CCC/C(C)=C/CO/N=C1/C[C@@H](O)[C@@H](O)[C@@H]2[C@@H]3C(=O)N(C(C)(C)C)C(=O)[C@H]3CC[C@H]12	7.53% [at 11.5 µM]	
N#C/C(=C\c1ccc(O)c(O)c1)C(N)=O	-23.1%	
Cc1cc(OCC(=O)O)c(Cl)cc1Cl	-16.5% [at 11.5 µM]	
COC1[C@H](OC(N)=O)C(O)[C@H](Oc2ccc3c(O)c(NC(=O)c4ccc(O)c(CC=C(C)C)c4)c(=O)oc3c2C)OC1(C)C (some centres not stated)	14.4%	
C/C(=C\C(=O)c1cccnc1)Nc1ccc(C)c(C)c1	-5.4%	
COC(=O)c1ccc(C23CC4(C2)[C@H](CN(Cc2cccnc2)[C@@H]4c2ccccc2)C3c2ccc(Cl)nc2)cc1 (some centres not stated)	-2.78%	
C#CCCCCCCCCCCCCCCCC(=O)O	9.99%	
Fc1ccc(-c2nnc3sc(-c4ccc5c(c4)OCO5)nn23)cc1	6.41%	
COC(=O)[C@@]1(Cc2ccc(OC)cc2)[C@H]2c3cc(C(=O)N4CCCC4)n(Cc4ccc(C(F)(F)F)nc4)c3C[C@H]2CN1C(=O)c1ccccc1	2.03%	
O=C(O)c1c(Br)c(Br)c(Br)c(Br)c1C1c2ccc(O)cc2Oc2cc(O)ccc21	-24.2% [at 11.5 µM]	

Structure (SMILES)	activity, negative = inhibition	Potency
CC(=O)O[C@]1(C(C)=O)CC[C@@H]2[C@@H]3C=C(C)C4=CC(=O)CC[C@@]4(C)[C@H]3CC[C@]21C	35.5% [at 25.7 µM]	
C[C@@H](N)[C@@H](C)Cc1ccccc1	-2.1% [at 11.5 µM]	
CCNc1ncc2ncc(=O)n(Cc3cccc(OC)c3)c2n1	-28.5%	
Cc1ccc2nc(CC(=O)c3ccc4ccccc4c3)c(=O)[nH]c2c1	3.17% [at 11.5 µM]	
O=C(CSc1nnc(-c2cccnc2)n1Cc1ccco1)c1ccc(Cl)c(Cl)c1	10.5%	
Oc1c(CN2CCOCC2)ccc(CN2CCOCC2)c1O	-4.14% [at 11.5 µM]	
Cc1nc2nc(SCC(=O)NCc3ccco3)nn2c(C)c1Cc1ccccc1	21.2%	
O=C(O)C1CCN(c2ncnc3ccc(-c4ccccc4C(F)(F)F)cc23)CC1	-10.5%	
CCOC(=O)c1cnc(SCC(=O)NCc2ccco2)nc1N		25.1 µM (active)
CC1O[C@@H](Oc2c(-c3ccc(O)c(O)c3)oc3cc(O)cc(O)c3c2=O)C(O)C(O)C1O (some centres not stated)	-4.83%	
CC1(C)OC2CC(=O)OC[C@@]23C1CC(=O)[C@]1(C)C3CC[C@@]2(C)C(c3ccoc3)OC(=O)C3O[C@@]321 (some centres not stated)	5.86%	
COc1ccc(-c2nc(SCC(=O)N3CCOCC3)n[nH]2)cc1		inactive
Cc1cc(C)cc(N)c1	7.96%	
CN(CCOc1ccc(CC2SC(=O)NC2=O)cc1)c1ccccn1 (configuration not stated)	23.1%	
COc1ccc(-c2nc3cnc(N(C)C)nc3n(Cc3cccs3)c2=O)cc1	31%	
CCn1c(COc2ccc(OC)cc2)nnc1SCC(=O)Nc1cc(OC)ccc1OC	-28%	
CC(=O)Oc1c2c(c3c(c1CC=C(C)C)O[C@@]14C(=CC5CC1C(C)(C)OC4(C/C=C(\C)C(=O)O)C5=O)C3=O)OC(C)(CCC=C(C)C)C=C2 (some centres not stated)	-10.8%	
N#CC1=C(N)OC2=C(C(=O)CCC2)C1C1CC=CCC1 (configuration not stated)		inactive
COc1ncc2nc(-c3ccc(Cl)cc3)c(=O)n(C)c2n1	-0.77%	
Cc1ccc(-n2ncc3c(N4CCN(c5ccc(F)cc5)CC4)ncnc32)c(C)c1	-27.4%	
C=C(C)C1CC=C(CO)CC1 (configuration not stated)	22.5%	
COc1ccc(OC)c(NC(=O)CSc2nc(N)c(-c3ccccc3)c(=O)[nH]2)c1	-26.5%	
CC(C)(O)CCC(O)[C@@](C)(O)C1CC[C@]2(O)C3=CC(=O)C4CC(O)C(O)C[C@]4(C)C3CC[C@]12C (some centres not stated)	-0.972%	
